Among the data in the supplement of paper PMC9262897, “Low-cost anti-mycobacterial drug discovery using engineered E. coli” (Nature Communications, 2022) are growth values, retold here.

Counter-ions that a name gives are not always drawn. ± gives the standard deviation of the averaged measurements.

The assay relates to E. coli TESEC Mtb Alr. Kind of assay: growth (OD600 after 10 h); higher = more growth (less inhibition). Particulars: compound 0.1 mM. The method, then:
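TESEC Mtb Alr E. coli, or the Alr+ wild-type control, in 384-well plates with Prestwick library compounds at 0.1 mM and 1% DMSO, across arabinose induction levels of 1E3 to 1E7 nM. Growth is read as OD600 after 10 h at 37 °C in triplicate biological replicates.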

[1] abbreviates: arabinose 1000 nM, raw OD600 reference: median of DMSO wells 0.294, cell-free background 0.041.
Setting [2] is: arabinose 10000 nM, raw OD600 reference: median of DMSO wells 0.264, cell-free background 0.041.
Where [3] appears, read: arabinose 100000 nM, raw OD600 reference: median of DMSO wells 0.201, cell-free background 0.041.
The mark [4] stands for this setting: arabinose 1000000 nM, raw OD600 reference: median of DMSO wells 0.193, cell-free background 0.041.
[5] abbreviates: arabinose 10000000 nM, raw OD600 reference: median of DMSO wells 0.146, cell-free background 0.041.

Turning to `CCCN1C[C@H](CSC)C[C@@H]2c3cccc4[nH]cc(c34)C[C@H]21` [Pergolide mesylate], the growth runs as follows: under setting [1], 0.254 ± 0.014; under setting [2], 0.252 ± 0.0036; under setting [3], 0.185 ± 0.0061; under setting [4], 0.161 ± 0.0045; under setting [5], 0.156 ± 0.0071.
Consider `C#CCN(C)[C@H](C)Cc1ccccc1` [Selegiline hydrochloride], for which the growth was determined as 0.305 ± 0.015 under setting [1]; 0.283 ± 0.0084 under setting [2]; 0.233 ± 0.026 under setting [3]; 0.185 ± 0.0036 under setting [4]; 0.17 ± 0.004 under setting [5].
Turning to `COc1ccc(CCN2CCC(Nc3nc4ccccc4n3Cc3ccc(F)cc3)CC2)cc1` [Astemizole], the growth reads like this: under setting [1], 0.0406 ± 0.00056; under setting [2], 0.04013 ± 0.00025; under setting [3], 0.0411 ± 0.0019; under setting [4], 0.04007 ± 0.00031; under setting [5], 0.0404 ± 0.0002.
In the same order, the values of `CC(C)c1c(CN(C)C(C)Cc2ccccc2)n(C)n(-c2ccccc2)c1=O` (stereo not given) [Famprofazone] are 0.279 ± 0.013, 0.27 ± 0.014, 0.154 ± 0.0078, 0.131 ± 0.0042 and 0.154 ± 0.0085.
Taken in the same sequence, the figures for `C[C@@H]1CN([C@H]2CC[C@](C#N)(c3ccc(F)cc3)CC2)CC[C@]1(C(=O)O)c1ccccc1` [Levocabastine hydrochloride] were 0.274 ± 0.0041, 0.271 ± 0.017, 0.171 ± 0.011, 0.154 ± 0.0044 and 0.154 ± 0.0047.
In the same order, the values of `CC(N)C(O)c1ccccc1` (stereo not given) [Phenylpropanolamine hydrochloride] are 0.298 ± 0.0047, 0.254 ± 0.0066, 0.229 ± 0.045, 0.19 ± 0.011 and 0.148 ± 0.0054.
Compound `CN(C)[C@@H]1C(=O)C(C(N)=O)=C(O)[C@@]2(O)C(=O)C3=C(O)c4c(O)ccc(Cl)c4[C@@](C)(O)[C@H]3C[C@@H]12` [Chlortetracycline hydrochloride] showed a growth under setting [1] of 0.0417 ± 0.0029; a growth under setting [2] of 0.04 ± 0.00072; a growth under setting [3] of 0.0444 ± 0.0038; a growth under setting [4] of 0.0402 ± 0.0018; a growth under setting [5] of 0.0405 ± 0.0011.
In the same order, the values of `Fc1ccc(C(OCCN2CCN(CCCc3ccccc3)CC2)c2ccc(F)cc2)cc1` are 0.04027 ± 0.00025, 0.0453 ± 0.00061, 0.0419 ± 0.0013, 0.045 ± 0.00035 and 0.0435 ± 0.00049.
